Values joined by “and” are separate entries in the source; they are usually repeats but may differ in a detail not shown here. Identical values can stand only once. Counter-ions that a name gives are not always drawn.
Key:
Assay in all cases: cell viability relative to vehicle control; higher = less cytotoxic
Details in all cases: 10 µM
[1] = system: K562
How it was run: (§1)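 Screening covered the Selleck bioactive, kinase and epigenetic probe libraries, less identity-inconsistent compounds, on CRISPR-edited mutant clones and isogenic wild-type clones of four leukaemia lines. Cells, at 2000 per well in 50 µL medium, received a single 10 µM acoustically dispensed dose. After 48 h the supernatant was removed and CellTiter-Glo luminescence was read. Viability was analysed in Genedata Screener as percent of the on-plate vehicle control.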

[2] = system: MARIMO
How it was run: as §1

[3] = system: MOLM14
How it was run: as §1

[4] = system: OCI-AML2
How it was run: as §1

SMILES | cell viability ([1]; SRSF2 genotype: SRSF2 P95H/wt) | cell viability ([1]; SRSF2 genotype: SRSF2 wt/wt) | cell viability ([2]; SRSF2 genotype: SRSF2 P95H/wt) | cell viability ([2]; SRSF2 genotype: SRSF2 wt/wt) | cell viability ([3]; SRSF2 genotype: SRSF2 P95H/wt) | cell viability ([3]; SRSF2 genotype: SRSF2 wt/wt) | cell viability ([4]; SRSF2 genotype: P95H/wt) | cell viability ([4]; SRSF2 genotype: wt/wt)
C#C[C@]1(O)CC[C@H]2[C@@H]3CCC4=CC(=O)CC[C@@H]4[C@H]3CC[C@@]21CC [Levonorgestrel (Levonelle)] | 104% and 102% | 101% | 95.7% | 109% | 104% | 103% | 105% | 108%
COc1cc(O)c2c(=O)c(O[C@@H]3O[C@H](CO)[C@@H](O)[C@H](O)[C@H]3O)c(-c3ccc(O[C@@H]4O[C@H](CO)[C@@H](O)[C@H](O)[C@H]4O)cc3)oc2c1 [Complanatuside] | 105% and 101% | 106% | 108% | 104% | 108% | 106% | 107% | 96.2%
O=C(O)CCN1C(=O)/C(=C/c2ccc(-c3ccc([N+](=O)[O-])cc3)o2)SC1=S | 104% and 106% | 111% | 100% | 98.5% | 93.3% | 101% | 103% | 109%
O=C(Nc1ccc(-c2ccnc(Nc3ccc(N4CCOCC4)cc3)n2)cc1)C1CCCN1 (stereo not given) | 89.5% and 97.2% | 89.5% | 72.2% | 73.5% | 35.5% | 22.4% | 43.1% | 39.2%
CC(C)C[C@H](NP(=O)(O)O[C@@H]1O[C@@H](C)[C@H](O)[C@@H](O)[C@H]1O)C(=O)N[C@@H](Cc1c[nH]c2ccccc12)C(=O)O [Phosphoramidon Disodium Salt] | 104% and 101% | 92.3% | 101% | 106% | 95.5% | 104% | 98.6% | 96.9%
Cc1cn([C@H]2C[C@H](O)[C@@H](CO)O2)c(=O)[nH]c1=O [Thymidine] | 98.3% and 88% | 98.2% | 96.6% | 102% | 92.5% | 99.7% | 91.8% | 99.9%
O=C(O)c1c[nH]c2cc(Cl)c(-c3ccc(C4(O)CCC4)cc3)cc12 | 91.2% and 101% | 95.2% | 92.8% | 115% | 106% | 102% | 86.5% | 96.9%
N=C(N)N [Guanidine (Aminoformamidine) HCl] | 94.2% and 97% | 103% | 104% | 98.3% | 97% | 98.7% | 102% | 98.1%
CCCN(CCc1cccs1)[C@H]1CCc2c(O)cccc2C1 [Rotigotine] | 99.3% and 105% | 104% | 89.7% | 105% | 93.8% | 101% | 107% | 92.3%
COC(=O)C=Cc1ccc(O)cc1 [Methyl 4-hydroxycinnamate] | 95% and 87.9% | 82.3% | 83.5% | 97.5% | 85.6% | 95.2% | 105% | 105%
CN/C(=N\CCSCc1nc[nH]c1C)NC#N [Cimetidine (Tagamet)] | 102% and 100% | 98.8% | 102% | 106% | 101% | 102% | 105% | 104%
OC(c1cc(C(F)(F)F)nc2c(C(F)(F)F)cccc12)C1CCCCN1 (stereo not given) [Mefloquine HCl] | 0.97% and 1.02% | 0.97% | 0.56% | 0.87% | 0.48% | 0.44% | 0.35% | 1.68%
C[C@@H](Oc1cc(-n2cnc3ccc(CN4CCN(C)CC4)cc32)sc1C(N)=O)c1ccccc1C(F)(F)F | 31.9% and 32.9% | 34.1% | 35.9% | 34.3% | 16.8% | 7.12% | 4.11% | 17.1%
O=C(c1ccc(Cl)cc1)N(Cc1ccccc1)C1CCCCC1 | 86.1% and 92.9% | 92.3% | 75.2% | 84.1% | 78.1% | 94.6% | 72.5% | 81.8%
Nc1ccn([C@H]2CC[C@@H](CO)O2)c(=O)n1 [Zalcitabine] | 111% and 103% | 111% | 107% | 112% | 105% | 107% | 58.7% | 83%
Cc1nc(-c2cccnc2)sc1C(=O)Nc1ccccc1-c1cn2c(CN3CCOCC3)csc2n1 | 97.4% and 94.2% | 88.3% | 107% | 116% | 102% | 103% | 95.3% | 102%
CCCCCCCCCCCCCCCc1cccc(O)c1C(=O)O [Anacardic Acid] | 88.9% and 86.6% | 84.8% | 81.7% | 86.7% | 86.3% | 82.9% | 87.5% | 83.5%
CC1=C(CSC(=S)N2CCCCC2)C(=O)c2ccccc2C1=O [PKM2 inhibitor(compound 3k)] | 3.74% and 0.42% | 8.02% | 0.75% | 0.85% | 0.19% | 0.21% | 0.2% | 1.51%
CSc1ccc(C(=O)/C=C/c2cc(C)c(OC(C)(C)C(=O)O)c(C)c2)cc1 [Elafibranor] | 91.2% and 99.2% | 88.1% | 91.3% | 91% | 34.2% | 30% | 61.7% | 57%
CC(C)c1cc2c(c(O)c1O)[C@@]13CCCC(C)(C)[C@@H]1C[C@@H]2OC3=O [Carnosol] | 43.3% and 33.8% | 61.7% | 4.39% | 0.77% | 6.11% | 5.25% | 5.94% | 1.96%

SMILES | cell viability ([1]; SRSF2 genotype: SRSF2 P95H/wt) | cell viability ([1]; SRSF2 genotype: SRSF2 wt/wt) | cell viability ([2]; SRSF2 genotype: SRSF2 P95H/wt) | cell viability ([2]; SRSF2 genotype: SRSF2 wt/wt) | cell viability ([3]; SRSF2 genotype: SRSF2 P95H/wt) | cell viability ([3]; SRSF2 genotype: SRSF2 wt/wt) | cell viability ([4]; SRSF2 genotype: P95H/wt) | cell viability ([4]; SRSF2 genotype: wt/wt)
CCCCC(F)(F)[C@@]1(O)CC[C@H]2[C@@H](CC(=O)[C@@H]2CCCCCCC(=O)O)O1 [Lubiprostone] | 101% and 100% | 104% | 93.9% | 98% | 84.5% | 98.8% | 83.6% | 88%
Clc1ccc(C(Cn2ccnc2)OCc2ccsc2Cl)c(Cl)c1 (stereo not given) [Tioconazole] | 69.5% and 76.7% | 71.6% | 69.7% | 71.2% | 62.4% | 69.5% | 59.9% | 63.1%
O=C(O)c1c[nH]c2ccccc12 [Indole-3-carboxylic acid] | 103% and 92% | 100% | 97.8% | 110% | 94.3% | 101% | 92.3% | 114%
C[N+](C)(C)C[C@H](O)CC(=O)[O-] [L-carnitine (Levocarnitine)] | 103% and 99.6% | 99.8% | 99.1% | 105% | 95.1% | 103% | 90.9% | 110%
N[C@@H](CC(=O)N1CCn2c(nnc2C(F)(F)F)C1)Cc1cc(F)c(F)cc1F [Sitagliptin phosphate monohydrate] | 97.7% and 96.1% | 102% | 98.1% | 110% | 102% | 103% | 109% | 117%
CN(C)CC(c1ccc(O)cc1)C1(O)CCCCC1 (stereo not given) [Desvenlafaxine Succinate] | 96.4% and 90.5% | 101% | 98.4% | 103% | 98.4% | 100% | 100% | 90%
O=c1ccn([C@@H]2O[C@H](CO)[C@@H](O)[C@H]2O)c(=O)[nH]1 [Uridine] | 105% and 90% | 94.1% | 81.2% | 92.2% | 82.8% | 90% | 78.3% | 92.8%
OCCOCCN1CCN(C2=Nc3ccccc3Sc3ccccc32)CC1 [Quetiapine fumarate (Seroquel)] | 91.1% and 95.4% | 96.3% | 85.8% | 95.8% | 90% | 94.9% | 74.6% | 87%
COC(=O)c1c2c(c3ccccc3c1O)OC(C)(C)C=C2 [Rubimaillin] | 86.1% and 90% | 79.6% | 20% | 39.7% | 2.68% | 3.56% | 28.1% | 41.4%
N#Cc1ccc(-c2csc(NN=C3CCCC3)n2)cc1 [Remodelin] | 76.6% and 86.8% | 87.6% | 66.9% | 62.1% | 92.3% | 99.4% | 61% | 72.3%
O=C(CCCCCN1C(=O)c2cccc3cccc(c23)C1=O)NO [Scriptaid] | 1.69% and 12.5% | 11.4% | 4.53% | 4.11% | 0.6% | 0.53% | 0.32% | 0.98%
C1CCN2C[C@@H]3C[C@@H](CN4CCCC[C@@H]34)[C@H]2C1 [Sparteine] | 95% and 97.6% | 91.1% | 96.8% | 94.9% | 99% | 94.8% | 97.5% | 94.3%
COc1cc(C(=O)N(CCCc2ccccc2)Cc2ccc(CC(=O)O)cc2)cc(OC)c1C | 95.6% and 98% | 99.5% | 105% | 109% | 101% | 99.4% | 101% | 100%
C[C@H](CC(=O)C[C@@H](C)[C@H]1C[C@H](O)[C@@]2(C)C3=C(C(=O)C[C@]12C)[C@@]1(C)CCC(=O)C(C)(C)[C@@H]1C[C@@H]3O)C(=O)O [Ganoderic acid A] | 102% and 109% | 103% | 104% | 104% | 99.5% | 102% | 102% | 111%
Nc1cc(C(Cl)=C(Cl)Cl)c(S(N)(=O)=O)cc1S(N)(=O)=O [Clorsulon] | 92.3% and 94.2% | 99.7% | 103% | 107% | 104% | 99.8% | 99.9% | 112%
O=C(Nc1ccc(Br)cc1)c1c(O)cccc1O [Resorantel] | 17.7% and 15.3% | 19.6% | 38.7% | 39.3% | 17.5% | 11.8% | 4.86% | 14.2%
CC(C)=CCc1cc2c(cc1O)oc(=O)c1c3ccc(O)cc3oc21 [Psoralidin] | 98.2% and 95.7% | 95.2% | 98% | 106% | 115% | 107% | 98% | 98.9%
O=C(Oc1cccc(F)c1OC(=O)c1cccc(O)c1)c1cccc(O)c1 | 92.4% and 99.5% | 94.9% | 68.8% | 88.4% | 78.4% | 80.3% | 92.6% | 82.4%
CCc1nc(-c2cccc(C)c2)c(-c2ccnc(NC(=O)c3ccccc3)c2)s1 | 75.8% and 73% | 66.3% | 72.3% | 64% | 76.5% | 86.7% | 83.7% | 76.5%
CN1CCN2c3ccccc3Cc3ccccc3C2C1 (stereo not given) [Mianserin HCl] | 92.5% and 97.9% | 92.2% | 83.7% | 86.5% | 93.5% | 97.8% | 91.2% | 86.4%

Reference: the supplement of paper PMC10981050
